From PubChem BioAssay AID1345085 (National Center for Advancing Translational Sciences (NCATS), 2018)
Results filed as inconclusive are left out. The source made the active and inactive calls. Calls follow the shape of the dose curve; as a rule, active = well fitted cell-killing curve with a large enough effect; inconclusive = small, poorly fitted or top-dose-only effect, or effect the other way; inactive = no such curve, though single readings can be large or run the other way.

Test system: C33A
Experiment: Confirmatory qHTS for gynecologic anti-cancer compounds from libraries of approved drugs and bioactive compounds; also: nearly all actives have a fitted effect of over 55% in size
Details: gynecologic cancer cell panel viability, ATPlite luminescence, 48 h; series mostly up to 57.6 µM; activity change, negative = viability loss: at the top concentration
Summary of the method: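 Cells (1,000/well) were plated, left 16 h at 37 C/5% CO2, then given compound at 11 concentrations (1:3) from 57.5 uM to 0.977 nM for 48 h. ATPlite luminescence after 15 min at room temperature gave IC50 values.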
% is scaled to controls: 0 for no effect and ±100 for the full control effect; potency is read from the fitted curve at half-maximal effect.

| SMILES | Potency | activity change, negative = viability loss |
| --- | --- | --- |
| C/C=C(/C)C(=O)O[C@H]1C(C)=C2[C@H]([C@@H]1OC(=O)CCCCCCC)[C@@](C)(OC(C)=O)C[C@H](OC(=O)CCC)[C@@]1(O)[C@H]2OC(=O)[C@@]1(C)O | 21.7 µM (active) | – |
| CCC(=O)O[C@H]1CC[C@H]2[C@@H]3CCC4=CC(=O)CC[C@]4(C)[C@H]3CC[C@]12C | – | 2.88% (inactive) |
| C[C@]12CC[C@H]3[C@@H](CCC4=CC(=O)CC[C@@H]43)[C@@H]1CC[C@@H]2OC(=O)CCc1ccccc1 | – | 8.47% (inactive) |
| CCN1CCN(C(=O)Cc2ccc(Nc3ncc(F)c(Nc4ccc(C(=O)Nc5ccccc5Cl)cc4)n3)cc2)CC1 | – | -12.3% (inactive) |
| Cc1sc2c(c1C)C(c1ccc(Cl)cc1)=NC(CC(=O)OC(C)(C)C)c1nnc(C)n1-2 (stereo unspecified) | – | -10.4% (inactive) |
| CCNC(=O)C[C@@H]1N=C(c2ccc(Cl)cc2)c2cc(OC)ccc2-n2c(C)nnc21 | – | -5.6% (inactive) |
